Reference: the supplement of paper PMC8728848
This is one part of a sample in which the strongest signals are shown more often than they occur.

Columns and labels:
Assay in all cases: glycan array binding signal (z-score within array); higher = stronger binding
Conditions in all cases: glycan notation: IUPAC condensed, linker removed
[1] = system: Neu5Ac(a2-8)Neu5Ac(a2-3)Gal(b1-4)Glc
In short: (§1)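 Glycan array binding is given as a within-array Z-score, which can be read as non-binding when negative. The arrays, 3228 of them, came from the Consortium for Functional Glycomics database and were retained only where the protein sequence was available. Z-scores were averaged across arrays of the same protein sequence at different concentrations or buffers and across linkers.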

[2] = system: Neu5Ac(a2-8)Neu5Ac(a2-8)Neu5Ac(a2-3)[GalNAc(b1-4)]Gal(b1-4)Glc
In short: as §1

[3] = system: Neu5Gc(a2-3)Gal(b1-3)[Fuc(a1-4)]GlcNAc
In short: as §1

[4] = system: Neu5Ac(a2-8)Neu5Ac(a2-3)[Gal(b1-3)GalNAc(b1-4)]Gal(b1-4)Glc
In short: as §1

[5] = system: Neu5Gc(a2-3)Gal(b1-3)GlcNAc
In short: as §1

[6] = system: Neu5Ac(a2-8)Neu5Ac(a2-8)Neu5Ac(a2-8)Neu5Ac(a2-8)Neu5Ac(a2-8)Neu5Ac(a2-8)Neu5Ac(a2-8)Neu5Ac
In short: as §1

[7] = system: Neu5Ac9Ac(a2-6)Gal(b1-4)GlcNAc
In short: as §1

[8] = system: Neu5Gc(a2-3)Gal(b1-4)GlcNAc
In short: as §1

Substance: Actinohivin (Actinomycete K97)
- glycan array binding signal (z-score) [1]: -0.163
- glycan array binding signal (z-score) [2]: -0.14
- glycan array binding signal (z-score) [3]: -0.168

Substance: AgI/II Vhelical-GFP (Streptococcus mutans)
- glycan array binding signal (z-score) [4]: 0.136
- glycan array binding signal (z-score) [5]: 0.551

Substance: SiiE (Salmonella typhimurium), A0A0H3NVH0
- glycan array binding signal (z-score) [2]: -0.437

Substance: MIC3-MAR1b (Eimeria tenella), B6VCV4
- glycan array binding signal (z-score) [6]: -0.531

Substance: MIC3-MAR5 (Eimeria tenella), B6VCV4
- glycan array binding signal (z-score) [6]: -0.75

Substance: LcI (Legionella pneumophila)
- glycan array binding signal (z-score) [7]: 0.198

Substance: GspB (Streptococcus gordonii), Q939N5
- glycan array binding signal (z-score) [7]: 2.97

Substance: SpGH101 (Streptococcus pneumoniae), Q8DR60
- glycan array binding signal (z-score) [8]: -0.177

Substance: AgI/IIC123-GFP (Streptococcus mutans)
- glycan array binding signal (z-score) [8]: -0.472
